FLuc modulator = inhibits or activates purified firefly luciferase, miR-21 counter-screen | Potency, µM (titrated, usually from 57.5 µM), actives largely listed as inhibitors | P08659 | hit rate 6.9% among 360,000 | purified FLuc, Km substrates, luminescence inhibition; note: nearly all actives have a fitted effect of over 55% in size
Target sequence (P08659 whole entry, looked up): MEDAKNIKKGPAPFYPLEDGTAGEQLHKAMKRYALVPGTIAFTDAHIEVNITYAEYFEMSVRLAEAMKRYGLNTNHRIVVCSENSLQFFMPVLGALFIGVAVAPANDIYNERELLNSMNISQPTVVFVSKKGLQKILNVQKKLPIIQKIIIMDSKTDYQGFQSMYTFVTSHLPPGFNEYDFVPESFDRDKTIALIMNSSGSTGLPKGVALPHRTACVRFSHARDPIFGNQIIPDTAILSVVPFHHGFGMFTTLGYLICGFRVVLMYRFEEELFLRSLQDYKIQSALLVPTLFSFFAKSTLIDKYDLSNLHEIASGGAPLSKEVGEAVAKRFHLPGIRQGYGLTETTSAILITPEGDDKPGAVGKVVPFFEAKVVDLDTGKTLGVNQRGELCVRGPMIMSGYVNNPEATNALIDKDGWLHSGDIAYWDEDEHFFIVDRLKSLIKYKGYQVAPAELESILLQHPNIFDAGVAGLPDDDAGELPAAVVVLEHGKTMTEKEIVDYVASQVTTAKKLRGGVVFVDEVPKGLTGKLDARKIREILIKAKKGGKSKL
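Biochemical qHTS of compounds, final roughly 60 µM downward over six points, against 10 nM purified firefly luciferase using Km concentrations of substrates (10 uM D-luciferin, 10 uM ATP) in Tris acetate pH 7.5 buffer; luminescence output.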
ELG1 genotoxic = genotoxicity induction in ELG1-luciferase HEK293T cells; hit rate 1.3% among 330,000; HEK293T ELG1-luciferase reporter, luminescence, 16 h; Potency, µM (titrated, usually from 46 µM), usual class: activators; note: nearly all actives have a fitted effect of over 60% in size
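Genotoxic stress is detected as increased luminescence from luciferase-tagged ELG1 in HEK293T cells, measured with ONE-Glo after a 16 hr treatment at 37 °C.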
Rab9 promoter act = Rab9 promoter activation. AID 485297. hit rate 2.8% among 320,000. Potency, µM (top dose mostly 9.22 µM), most hits filed as activators. Huh7 Rab9 promoter-luciferase reporter, luminescence, 24 h; note: nearly all actives have a fitted effect of over 60% in size
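Luminescence from Amplite-detected luciferase (10 minutes, ambient) reports Rab9 promoter activation. Before that, stable Rab9-luciferase Huh7 cells (1500/well, reduced-serum OP-MEM I plus 10% FBS) were exposed to compound for 24 hours at 37C.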
SMN2 splice up = SMN2 splice variant enhancement; HEK293 SMN2-luciferase splicing reporter, luminescence, 30-36 h; AID 1458; Potency, µM (titrated, usually from 46.1 µM), most hits filed as activators; hit rate 2.8% among 210,000; note: nearly all actives have a fitted effect of over 55% in size
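qHTS luciferase splicing reporter: luminescence rises when SMN2 exon 7 is included in transfected HEK293 cells. Compound exposure lasted 30-36 h at 37C, with 4.5 mM final sodium butyrate as control, followed by a ONE-Glo read.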
NPC1 promoter act = activators of NPC1 promoter; hit rate 2.4% among 320,000; Potency, µM (top dose mostly 9.22 µM), actives largely listed as activators; Huh7 NPC1 promoter luciferase reporter, 24 h; note: nearly all actives have a fitted effect of over 60% in size
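Luciferase expression driven by the NPC1 promoter was measured in stably transfected Huh7 cells after a 24 h compound incubation, using a luciferase reagent and a luminescence read.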
Hits are given with their value. Most compounds without a hit are left out; they make up all but 7.4% or so of the library. Calls come from the whole dose curve; as a rule, active = well fitted curve in the direction sought with a large enough effect; inconclusive = small, poorly fitted or top-dose-only effect, or another doubt; inactive = no such curve, though single readings can be large; an effect the other way counts as inactive or inconclusive.

Results for COc1ccc(-n2c(SCC(=O)NCc3ccc(C)cc3)nc3n[nH]c(C)c3c2=N)cc1 ?
FLuc modulator: inactive

Results for Cc1ccc(CNC(=O)c2ccc(Cn3cc(-c4ccc(C)cc4)nc3-c3ccncc3)cc2)cc1 ?
FLuc modulator: 10.7µM; ELG1 genotoxic: inconclusive; Rab9 promoter act: 2.82µM; NPC1 promoter act: inconclusive

What do the screens show for `COc1ccc(N=C2O/C(=C/c3sc(=S)n(CC4CCCO4)c3O)N=C2C#N)cc1` (stereo not given)?
FLuc modulator: 2.39µM; ELG1 genotoxic: inactive; Rab9 promoter act: inactive; NPC1 promoter act: inactive

Results for COc1cccc(C(=O)NCCSc2c(-c3ccc(F)cc3)[nH]c3ccccc23)c1OC ?
FLuc modulator: inactive; SMN2 splice up: inactive

What do the screens show for `CC(=O)N1c2ccccc2CC1C(=O)NCc1cccc(Cl)c1` (stereo not given)?
FLuc modulator: inactive; SMN2 splice up: inactive

How did CC(C)CCN(Cc1ccco1)C(=O)Cn1ncc2c([nH]c3ccccc32)c1=O do in these assays?
FLuc modulator: inactive

Results for Cc1ccc(-n2ncc3c(NC4CCCCCC4)ncnc32)cc1Cl ?
FLuc modulator: 2.69µM

Results for CC1CCCN(C(=O)c2ccc(NS(=O)(=O)c3ccc4[nH]c(=O)[nH]c4c3)cc2)C1 (stereo not given) ?
FLuc modulator: inactive; ELG1 genotoxic: inactive; Rab9 promoter act: inactive; NPC1 promoter act: inactive

Results for COc1cccc(Cn2c(=O)c(-c3cccc(F)c3)nc3cncnc32)c1 ?
SMN2 splice up: inactive

How did CCC(=O)N/C(N)=N/c1nc2ccccc2o1 do in these assays?
FLuc modulator: 11µM; ELG1 genotoxic: inconclusive; Rab9 promoter act: 1.1µM; NPC1 promoter act: 4µM

What do the screens show for `O=C(c1cccs1)N1CCN(C(=O)c2cn(-c3ccccc3)nc2-c2ccccc2)CC1`?
ELG1 genotoxic: inactive

What do the screens show for `Cc1cc(/C=C2\SC(=S)N(Cc3ccco3)C2=O)c(C)n1-c1ccccc1`?
FLuc modulator: 3µM; ELG1 genotoxic: 5.2µM; Rab9 promoter act: 3.5µM; NPC1 promoter act: inconclusive

How did CNc1nc(N2CCc3ccccc32)ncc1F do in these assays?
FLuc modulator: 5.4µM; ELG1 genotoxic: inconclusive; Rab9 promoter act: 2.2µM; SMN2 splice up: inconclusive; NPC1 promoter act: 2.5µM

What do the screens show for `O=C(N/N=C/C1CC2CCC1C2)c1ccc2c(c1)OCO2` (stereo not given)?
FLuc modulator: 13µM; ELG1 genotoxic: inactive; Rab9 promoter act: inactive; SMN2 splice up: inactive; NPC1 promoter act: inactive

What do the screens show for `Cc1cccc(NS(=O)(=O)c2ccc3oc(=O)c4ncn(C)c4c3c2)c1C`?
FLuc modulator: inactive

How did CCOc1ccc(-c2cc(CCCC(=O)NCCc3cc(OC)c(OC)c(OC)c3)no2)cc1 do in these assays?
FLuc modulator: 13.5µM; SMN2 splice up: inactive

Results for Nc1cccc(-c2nc3ccccc3[nH]2)c1 ?
FLuc modulator: 13µM; ELG1 genotoxic: inconclusive; Rab9 promoter act: 4µM; SMN2 splice up: 13µM; NPC1 promoter act: 2.8µM

How did Cc1ccc(NC(=O)CN2CCCCCC2)cc1Br do in these assays?
FLuc modulator: inactive; ELG1 genotoxic: inactive; Rab9 promoter act: inactive; SMN2 splice up: inactive; NPC1 promoter act: inactive

What do the screens show for `Cc1ccc(-c2cc(C(=O)NN=C3CCCC3)c3ccccc3n2)cc1`?
FLuc modulator: 4.3µM; ELG1 genotoxic: inactive; Rab9 promoter act: inactive; SMN2 splice up: inactive; NPC1 promoter act: inactive

What do the screens show for `CO/N=C/c1ccc(N2CCCC2)c([N+](=O)[O-])c1`?
FLuc modulator: 17µM; ELG1 genotoxic: inactive; Rab9 promoter act: inactive; SMN2 splice up: inactive; NPC1 promoter act: inactive

How did COc1ccc(Cn2nnc(C(=O)Nc3ccc4c(c3)OCCO4)c2N)cc1Br do in these assays?
FLuc modulator: 21.3µM; ELG1 genotoxic: inactive; Rab9 promoter act: inactive; NPC1 promoter act: inactive

How did COc1ccc(COc2ccc3c(C)cc(=O)oc3c2)cc1 do in these assays?
FLuc modulator: 5.4µM; ELG1 genotoxic: 9.2µM; Rab9 promoter act: inconclusive; NPC1 promoter act: 2.2µM

Screening data (PubChem BioAssay)
